Here are results for 13 compounds from PubChem BioAssay (Tox21).

Structures are written as SMILES. Values joined by “and” are separate entries in the source; they are usually repeats but may differ in a detail not shown here. Identical values can stand only once. Results filed as inconclusive are left out. Where a structure was tested more than once in an assay, its records may differ in their call. Active and inactive are the calls of the source. Unless noted, calls come from the whole dose curve; as a rule, active = well fitted curve in the direction sought with a large enough effect in the repeat runs; inconclusive = weak or mixed curves; inactive = no such curve, though single readings can be large; an effect the other way counts as inactive or inconclusive.

Experiment [1] can be described thus: qHTS assay to test for compound auto fluorescence at 535 nm (green) in HEK293 cells (AID 720680). A general note: In qHTS, concentration-response curves come from the screen itself.
Experiment [2] in a line: qHTS assay to test for compound auto fluorescence at 460 nm (blue) in HEK293 cell free culture (AID 720681). In short, it runs like this: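 Test compounds were pinned into cell-free culture medium (DMEM with 10% FBS) and fluorescence was read directly at Ex/Em 405/460 nm. Signals were expressed as fluorescence equivalents of triamterene, with DMSO vehicle as control.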
Experiment [3] is described as follows: qHTS assay to test for compound auto fluorescence at 535 nm (green) in HEK293 cell free culture (AID 720682). Summed up: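 Read-out: 485/535 nm fluorescence intensity, calibrated against fluorescein. Medium only (DMEM + 10% FBS, no cells); test compound or DMSO vehicle added by pintool before plate reading.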
Experiment [4] can be described thus: qHTS assay to test for compound auto fluorescence at 590 nm (red) in HEK293 cell free culture (AID 720683). Summed up: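 Tox21 10K library compounds were pinned into cell-free DMEM with 10% FBS and fluorescence was read at excitation 540 nm. Activity is expressed as Rose Bengal sodium equivalency.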
A short description of experiment [5]: qHTS assay to test for compound auto fluorescence at 590 nm (red) in HepG2 cell free culture (AID 720684). In short, it runs like this:
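Measured in medium alone (MEM containing 10% FBS) following pintool addition of compound; emission at 590 nm with 540 nm excitation, referenced to Rose Bengal sodium.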

A short description of experiment [6]: qHTS assay to test for compound auto fluorescence at 535 nm (green) in HepG2 cell free culture (AID 720686).
Experiment [7] in a line: qHTS assay to test for compound auto fluorescence at 460 nm (blue) in HepG2 cells (AID 720687). Summed up:
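Cells (2,000/well in MEM with 10% FBS) attached overnight at 37 C, then were exposed to compound or DMSO for 1 hr at 37 C, 5% CO2. Fluorescence read at Ex/Em 405/460 nm, expressed as triamterene-equivalent signal.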

Experiment [8] in a line: qHTS assay to identify small molecule antagonists of the glucocorticoid receptor (GR) signaling pathway - cell viability counter screen (AID 720693). Note: nearly all actives have a fitted effect of over 55% in size.
The nature of experiment [9]: qHTS assay to identify small molecule antagonists of the androgen receptor (AR) signaling pathway - cell viability counter screen (AID 743033; note: nearly all actives have a fitted effect of over 45% in size; note: potency is the fitted concentration of half-maximal effect).
Experiment [10] has as its target Androgen receptor (Homo sapiens) (UniProt P10275). Put plainly: qHTS assay to identify small molecule antagonists of the androgen receptor (AR) signaling pathway (AID 743035; active = well fitted inhibition curve with a large enough effect in the signal ratio in the repeat runs, not every such curve was filed as active; the % refers to the signal ratio). In short, it runs like this: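 Fluorescence from a beta-lactamase FRET substrate (LiveBLAzer B/G, 2 h, room temperature) measured inhibition of R1881-stimulated signaling in GeneBLAzer AR-UAS-bla HEK293 cells exposed to compound for 16 h at 37C.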

Experiment [11] shares this target. Nature of the experiment: qHTS assay to identify small molecule agonists of the androgen receptor (AR) signaling pathway (AID 743036; active = well fitted activation curve with a large enough effect in the signal ratio in the repeat runs, with a control signal flat, not every such curve was filed as active; the % refers to the signal ratio). Summed up:
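HEK293 cells stably carrying a UAS-driven beta-lactamase reporter (GeneBLAzer AR-UAS-bla-GripTite) were plated at 2,000 cells/well, rested 4 h at 37C, then exposed to compounds in DMSO for 16 h. LiveBLAzer B/G FRET substrate was added for 2 h at room temperature; fluorescence read.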

For experiment [12] the target is unchanged. Nature of the experiment: qHTS assay to identify small molecule agonists of the androgen receptor (AR) signaling pathway using the MDA cell line (AID 743040; note: nearly all actives have a fitted effect of over 20% in size). In short, it runs like this:
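Luminescence from ONE-Glo, read after 30 min at room temperature, reflects MMTV-driven luciferase in MDA-kb2 cells (AR- and GR-responsive). Treatment lasted 16 h at 37C, 0% CO2.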

Experiment [13] in a line: qHTS assay for identifying genotoxic compounds that show differential cytotoxicity against isogenic chicken DT40 cell lines with known DNA damage response pathways - wild type cell line (AID 743012). Note: nearly all actives have a fitted effect of over 60% in size. Note: potency is the fitted concentration of half-maximal effect. In short, it runs like this:
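Wild type DT40, 300 cells/well, ~0.5 h settle at 37 C/5% CO2; compounds in DMSO added by pintool; 40 h at 37 C/5% CO2; CellTiter-Glo, 30 min RT; luminescence.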

The nature of experiment [14]: qHTS assay for identifying genotoxic compounds that show differential cytotoxicity against isogenic chicken DT40 cell lines with known DNA damage response pathways - Rev3 mutant cell line (AID 743014). Note: nearly all actives have a fitted effect of over 55% in size. Note: potency is the fitted concentration of half-maximal effect.
Experiment [15] can be described thus: qHTS assay for identifying genotoxic compounds that show differential cytotoxicity against isogenic chicken DT40 cell lines with known DNA damage response pathways - Rad54/Ku70 mutant cell line (AID 743015). Note: nearly all actives have a fitted effect of over 60% in size. Note: potency is the fitted concentration of half-maximal effect.
Experiment [16] in a line: qHTS assay to test for compound auto fluorescence at 460 nm (blue) in HepG2 cell free culture (AID 720685). Summed up:
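Compound (23 nL) or DMSO pinned into cell-free MEM with 10% FBS; blue fluorescence read at 405/460 nm excitation/emission, expressed as auto-fluorescence equivalency to triamterene.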

Experiment [17] deals with Glucocorticoid receptor (Homo sapiens) (UniProt P04150). Nature of the experiment: qHTS assay to identify small molecule agonists of the glucocorticoid receptor (GR) signaling pathway (AID 720691; active = well fitted activation curve with a large enough effect in the signal ratio in the repeat runs, not every such curve was filed as active; the % refers to the signal ratio). Particulars: GR-bla HeLa, beta-lactamase reporter ratio, 18 h; activation: at 62.4 µM (top of the series) unless noted. Summed up:
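Fluorescence intensity from LiveBLAzer B/G FRET substrate (2 h, room temperature) reports beta-lactamase expression driven by the glucocorticoid response element in GR-bla HeLa cells after 18 h compound exposure at 37 C.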

For experiment [18] the target is unchanged. Put plainly: qHTS assay to identify small molecule antagonists of the glucocorticoid receptor (GR) signaling pathway (AID 720692; active = well fitted inhibition curve with a large enough effect in the signal ratio in the repeat runs, not every such curve was filed as active; the % refers to the signal ratio). In short, it runs like this: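 HeLa GR-bla cells; cmpd + dex 5 nM final, 18 h 37 C; LiveBLAzer B/G FRET substrate 2 h RT; fluorescence intensity read. Antagonist mode, qHTS.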
Experiment [19] can be described thus: qHTS assay to identify small molecule antagonists of the androgen receptor (AR) signaling pathway using the MDA cell line - cell viability counter screen (AID 743041; note: nearly all actives have a fitted effect of over 45% in size). Summed up:
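Viability counter screen run alongside the AR antagonist reporter: cells seeded 5 h before compound, R1881 added, 16 h incubation at 37C without CO2, fluorescent CellTiter-Fluor signal quantified.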

Experiment [20] concerns the target Androgen receptor (Homo sapiens) (UniProt P10275). Nature of the experiment: qHTS assay to identify small molecule antagonists of the androgen receptor (AR) signaling pathway using the MDA cell line (AID 743042; note: nearly all actives have a fitted effect of over 55% in size). Summed up: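 MDA-kb2 cells (human breast carcinoma, stably carrying an MMTV-luciferase reporter responsive to AR and GR) were plated at 3,000 cells/well and preincubated 5 hr at 37C, then given compound plus R1881 agonist for 16 h. ONE-Glo luminescence was read.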

Glucocorticoid receptor (Homo sapiens), sequence (P04150 whole entry, looked up): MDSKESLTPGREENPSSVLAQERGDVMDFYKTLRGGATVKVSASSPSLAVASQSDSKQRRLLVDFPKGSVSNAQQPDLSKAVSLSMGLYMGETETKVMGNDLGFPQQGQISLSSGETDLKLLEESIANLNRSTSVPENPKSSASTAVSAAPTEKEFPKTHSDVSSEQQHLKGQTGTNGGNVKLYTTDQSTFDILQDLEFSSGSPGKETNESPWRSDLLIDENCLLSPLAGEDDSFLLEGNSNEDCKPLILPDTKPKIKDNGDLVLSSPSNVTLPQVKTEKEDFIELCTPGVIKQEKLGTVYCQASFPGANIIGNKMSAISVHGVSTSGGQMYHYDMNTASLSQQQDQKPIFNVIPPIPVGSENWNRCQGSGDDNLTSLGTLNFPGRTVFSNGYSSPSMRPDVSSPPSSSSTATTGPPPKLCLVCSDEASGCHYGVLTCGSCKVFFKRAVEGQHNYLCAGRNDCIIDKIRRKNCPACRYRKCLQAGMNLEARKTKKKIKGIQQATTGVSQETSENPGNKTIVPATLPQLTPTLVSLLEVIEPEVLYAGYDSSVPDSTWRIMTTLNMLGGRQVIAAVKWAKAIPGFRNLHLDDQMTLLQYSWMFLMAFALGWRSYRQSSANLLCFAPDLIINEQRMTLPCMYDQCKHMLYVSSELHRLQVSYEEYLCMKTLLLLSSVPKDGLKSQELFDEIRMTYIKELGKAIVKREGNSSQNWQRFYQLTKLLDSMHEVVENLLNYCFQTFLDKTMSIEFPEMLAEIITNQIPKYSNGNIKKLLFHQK
Androgen receptor (Homo sapiens), sequence (P10275 whole entry, looked up): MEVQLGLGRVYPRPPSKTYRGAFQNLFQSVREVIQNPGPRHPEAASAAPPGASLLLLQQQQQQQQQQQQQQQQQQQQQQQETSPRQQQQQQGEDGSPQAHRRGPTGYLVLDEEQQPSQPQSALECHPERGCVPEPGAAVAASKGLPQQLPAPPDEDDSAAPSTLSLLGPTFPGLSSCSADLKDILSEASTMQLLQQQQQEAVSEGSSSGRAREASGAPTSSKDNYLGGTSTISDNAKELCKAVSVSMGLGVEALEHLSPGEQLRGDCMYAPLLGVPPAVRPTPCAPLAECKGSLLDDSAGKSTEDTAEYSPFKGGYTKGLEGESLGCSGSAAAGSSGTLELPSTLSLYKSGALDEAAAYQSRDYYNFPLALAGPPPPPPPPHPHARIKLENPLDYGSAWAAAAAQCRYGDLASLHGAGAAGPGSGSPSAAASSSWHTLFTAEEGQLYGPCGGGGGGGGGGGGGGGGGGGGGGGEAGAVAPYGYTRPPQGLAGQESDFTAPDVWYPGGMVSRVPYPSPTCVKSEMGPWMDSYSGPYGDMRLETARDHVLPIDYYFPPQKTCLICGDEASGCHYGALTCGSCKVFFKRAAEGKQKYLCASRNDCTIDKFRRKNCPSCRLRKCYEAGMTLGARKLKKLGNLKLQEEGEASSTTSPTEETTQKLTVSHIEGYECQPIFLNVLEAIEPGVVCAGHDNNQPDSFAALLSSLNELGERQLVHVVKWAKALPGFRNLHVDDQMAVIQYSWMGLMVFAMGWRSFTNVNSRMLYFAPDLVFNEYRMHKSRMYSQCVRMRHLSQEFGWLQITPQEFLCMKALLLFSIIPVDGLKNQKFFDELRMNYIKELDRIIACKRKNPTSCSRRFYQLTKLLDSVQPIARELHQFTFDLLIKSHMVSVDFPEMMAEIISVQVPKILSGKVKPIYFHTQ

Take `O=[N+]([O-])c1cc(N(CCO)CCO)ccc1NCCO`: the call in experiment [1], in [3], in experiment [4], in experiment [5], in experiment [6] and in [7] was inactive. In addition, the call in experiment [10], in [11] and in experiment [12] was inactive. The Potency entry in experiment [2], in [8] and in experiment [9] was “inactive” in each case.

Regarding `NCCc1ccc(O)c(O)c1`, the compound was called inactive in experiment [1], in experiment [3], in experiment [4], in experiment [5], in experiment [6] and in experiment [7]. Further, the Potency entry in experiment [2], in experiment [8] and in experiment [9] was “inactive” each time. The Potency was 54.6 µM (active) in experiment [13], 15.4 µM (active) in experiment [14] and 19.4 µM (active) in experiment [15].

On to `CC(C)(CO)COC(=O)C(C)(C)CO`, for which the result in [1], in experiment [4], in experiment [5], in [6], in experiment [7] and in [10] was inactive. Further, the call in experiment [11], in experiment [12] and in experiment [20] was inactive. Also, the Potency entry in [2], in [16], in experiment [17], in experiment [18], in experiment [8] and in [13] was “inactive” throughout. Also, the Potency result in [14], in experiment [15], in experiment [9] and in experiment [19] was “inactive” each time.

For `O=C1O[C@H](CO)[C@@H](O)[C@H](O)[C@H]1O`, the result in experiment [1], in experiment [3], in [4], in [5], in experiment [6] and in [7] was inactive. For the same compound, the Potency result in experiment [2], in experiment [17], in experiment [18], in experiment [13], in experiment [14] and in experiment [9] was “inactive” each time. Besides, the Potency result in experiment [19] is “inactive”.

Consider `CCOC(=O)[C@H](CCc1ccccc1)N[C@@H](C)C(=O)N1Cc2ccccc2C[C@H]1C(=O)O`, for which the call in [1], in experiment [3], in experiment [4], in experiment [5], in [6] and in experiment [7] was inactive. For the same compound, the Potency entry in [2], in [17], in [18], in experiment [8], in [13] and in experiment [15] was “inactive” in each case. The Potency result in experiment [9] and in experiment [19] was “inactive” in each case. Moreover, the Potency result in experiment [14] is “inactive and 61.6 µM (active)”.

As for `NC(=O)/N=N/C(N)=O`, the call in experiment [1], in experiment [3], in [4], in experiment [5], in experiment [6] and in [7] was inactive. In addition, the Potency entry in experiment [2], in [17], in [18], in [8], in experiment [13] and in experiment [14] was “inactive” throughout. The Potency entry in [15], in [9] and in [19] was “inactive” in each case.

As for `C=C(C)C(=O)OCCC[Si](OC)(OC)OC`, the compound was classed as inactive in experiment [1], in [3], in [4], in experiment [5], in [6] and in experiment [7]. Also, the Potency entry in [2], in experiment [17], in experiment [18], in experiment [13], in experiment [14] and in experiment [9] was “inactive” throughout. In addition, the Potency result in experiment [19] is “inactive”.

In the case of `O=[N+]([O-])c1cccc(Cl)c1`, the result in experiment [1], in experiment [3], in experiment [4], in [5], in experiment [6] and in [7] was inactive. Further, the Potency result in [2], in [16], in experiment [13], in experiment [14], in experiment [9] and in experiment [19] was “inactive” each time.

Consider `C=C(C)C(=O)OCC(CC)(COC(=O)C(=C)C)COC(=O)C(=C)C`, for which the compound was classed as inactive in [1], in experiment [3], in [4], in [5], in experiment [6] and in [7]. For the same compound, the Potency result in experiment [2], in experiment [17], in experiment [18], in experiment [13], in experiment [9] and in [19] was “inactive” throughout.

With `Cn1c([N+](=O)[O-])cnc1COC(N)=O`, the compound was called inactive in experiment [1], in experiment [3], in [4], in experiment [5], in experiment [6] and in experiment [7]. In addition, the Potency entry in [2], in experiment [17], in [18], in [8], in experiment [13] and in experiment [14] was “inactive” throughout. Moreover, the Potency result in [15], in experiment [9] and in experiment [19] was “inactive” throughout.

`CCc1ccccc1O`: the outcome in experiment [1], in experiment [3], in [4], in [5], in experiment [6] and in [7] was inactive. Besides, the Potency entry in experiment [2], in experiment [17], in experiment [18], in experiment [13], in experiment [14] and in [9] was “inactive” throughout. In experiment [19], the Potency entry is “inactive”.

Turning to `Cc1cc(O)c2c(c1)C(=O)c1cc(O)cc(O)c1C2=O`, the compound was classed as inactive in experiment [1], in experiment [4], in [5], in experiment [6] and in experiment [7]. In addition, the Potency result in experiment [2], in experiment [17], in [8] and in [19] was “inactive” each time. Moreover, the Potency in [13] is 27.3 µM (active); in [14], “inactive and 38.6 µM (active)”; in experiment [15], 1.68 µM (active) and 3.06 µM (active); in [9] it was 12 µM (active) and inactive.

In the case of `CNC[C@H](O)[C@@H](O)[C@H](O)[C@H](O)CO`, the outcome in experiment [1], in [4], in [5], in experiment [6] and in [7] was inactive. Besides, the Potency result in [2], in [8], in experiment [13], in experiment [14], in experiment [9] and in experiment [19] was “inactive” each time.
